Records with an inconclusive call do not appear. Calls of active or inactive are those of the source. Rule for the calls, unless noted: active = hit-call score of the fitted dose curve at least 0.9, where 1 is the maximum; inactive = score below 0.9.
Key:
[1] = target: Paired box protein Pax-6 (Homo sapiens) (UniProt P26367); assay: ATG_Pax6_CIS: Attagene CIS-FACTORIAL HepG2 Assay for human Paired Box 6 (PAX6) (AID 2282956); details: HepG2 CIS-FACTORIAL PAX6 reporter transcription, RNA readout; actives raise or lower the signal
Method in brief: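 Values derive from bidirectional curve fitting of reporter mRNA signal relative to DMSO. HepG2 cells bearing transfected cis-regulated MRTUs were exposed for 24 h; transcripts were read by RT-PCR and capillary electrophoresis.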

[2] = ATG_PXRE_CIS: Attagene CIS-FACTORIAL HepG2 Assay for human Pregnane X Receptor Element (PXRE) (AID 2282957); details: HepG2 Attagene CIS-FACTORIAL PXRE reporter, mRNA; actives raise or lower the signal
Method in brief: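 Bidirectional activity, baselined to DMSO, derived from reporter mRNA fluorescence (RT-PCR plus capillary electrophoresis) in HepG2 cells bearing cis-promoter reporter units, 24 h exposure.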

[3] = ATG_PPRE_CIS: Attagene CIS-FACTORIAL HepG2 Assay for human Peroxisome Proliferator-activated Response Element (PPRE) (AID 2282958); details: HepG2 PPRE cis-element reporter, Attagene transcription factor profiling; actives raise or lower the signal
Method in brief: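 HepG2 cells are transiently transfected with multiplexed cis-promoter reporter units to report endogenous PPAR activity. After 24 h dosing, reporter mRNA is read by RT-PCR and capillary electrophoresis. Fitting is bidirectional against DMSO.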

[4] = ATG_RORE_CIS: Attagene CIS-FACTORIAL HepG2 Assay for human RAR-related Orphan Receptor Element (RORE) (AID 2282959); details: HepG2 Attagene cis-factorial RORE reporter, mRNA; actives raise or lower the signal
Method in brief: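 HepG2 cells carrying transiently transfected cis-regulated reporter units; RORE-driven reporter mRNA quantified 24 h post-dosing by RT-PCR, 6-FAM primer extension, HpaI digestion and capillary electrophoresis. Bidirectional fit versus DMSO.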

[5] = ATG_Sox_CIS: Attagene CIS-FACTORIAL HepG2 Assay for human SRY-box transcription factor (SOX) (AID 2282960); details: HepG2 Attagene cis-factorial SOX reporter, mRNA; actives raise or lower the signal
Method in brief: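 HepG2 cells transiently transfected with multiple cis-regulated reporter units, then dosed for 24 h. Reporter mRNA quantified by RT-PCR, fluorescent labelling, HpaI digestion and capillary electrophoresis; bidirectional fit versus DMSO.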

[6] = target: Transcription factor Sp1 (Homo sapiens) (UniProt P08047); assay: ATG_Sp1_CIS: Attagene CIS-FACTORIAL HepG2 Assay for human Specificity Protein 1 (Sp1) (AID 2282961); details: HepG2 Sp1 cis-reporter transcription, actives raise or lower the signal
Method in brief: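 HepG2 cells transiently transfected with multiplexed cis-regulated reporter constructs, chemical exposure 24 h. Reporter mRNA quantified by RT-PCR with capillary electrophoresis; bidirectional fit relative to DMSO.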

[7] = ATG_SREBP_CIS: Attagene CIS-FACTORIAL HepG2 Assay for human Sterol Regulatory Element Binding (SREBP) (AID 2282962); details: HepG2 Attagene cis-factorial SREBP reporter, mRNA; actives raise or lower the signal
Method in brief: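 Values derive from bidirectional curve fitting with DMSO as baseline. The underlying measurement is reporter mRNA from cis-element-regulated units in transiently transfected HepG2, quantified by RT-PCR and capillary electrophoresis after 24 h exposure.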

[8] = target: Signal transducer and activator of transcription 3 (Homo sapiens) (UniProt P40763); assay: ATG_STAT3_CIS: Attagene CIS-FACTORIAL HepG2 Assay for human Signal Transducer and Activator of Transcription 3 (STAT3) (AID 2282963); details: HepG2, Attagene cis-factorial STAT3 reporter transcription; actives raise or lower the signal
Method in brief: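 Cis-factorial format: endogenous transcription factors in HepG2 drive transfected reporter units. After 24 h treatment, reporter RNA was reverse-transcribed, amplified, FAM-labelled and HpaI-digested before CE analysis; activity scored in both directions against DMSO.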

[9] = ATG_TCF_b_cat_CIS: Attagene CIS-FACTORIAL HepG2 Assay for human T-Cell-Factor with beta-catenin (TCF/b-cat) (AID 2282965); details: HepG2 TCF/beta-catenin cis-reporter transcription, actives raise or lower the signal
Method in brief: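 Endogenous transcription factor activity is captured through cis-promoter reporter constructs transiently introduced into human HepG2 liver cells. Induced reporter mRNA is measured after 24 h and fitted bidirectionally relative to DMSO.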

[10] = ATG_TAL_CIS: Attagene CIS-FACTORIAL HepG2 Assay for human TAL Basal Promoter (AID 2282966); details: HepG2 Attagene cis-factorial TAL promoter reporter; actives raise or lower the signal;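 note: background control endpoint measuring basal TAL promoter reporter mRNA not a specific factor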
Method in brief: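 Human hepatoma HepG2 cells, transfected with promoter-regulated reporter units, were treated 24 h. Reporter transcript levels, measured through RT-PCR and capillary electrophoresis, were fitted for gain or loss relative to DMSO.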

[11] = ATG_TGFb_CIS: Attagene CIS-FACTORIAL HepG2 Assay for human Transforming Growth Factor (TGF) (AID 2282967); details: HepG2 Attagene CIS TGFb reporter, mRNA transcription; actives raise or lower the signal
Method in brief: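 Bidirectional fitting relative to DMSO gave the endpoint. Underlying data: reporter mRNA from HepG2 cells carrying transiently transfected cis-regulated reporter constructs, harvested 24 h after dosing and analyzed by RT-PCR and capillary electrophoresis.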

[12] = target: X-box-binding protein 1 (Homo sapiens) (UniProt P17861); assay: ATG_Xbp1_CIS: Attagene CIS-FACTORIAL HepG2 Assay for human X-box Binding Protein 1 (XBP1) (AID 2282972); details: HepG2 XBP1 cis-element reporter, Attagene multiplex; actives raise or lower the signal
Method in brief: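 Human hepatoma HepG2, cis-element reporter system, 24 h treatment; mRNA quantified by RT-PCR/CE fluorescence; fit relative to DMSO.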

[13] = ATG_M_19_TRANS: Attagene TRANS-FACTORIAL HepG2 Assay for M19 Transcription Factor (Internal Marker) (AID 2282974; active = hit-call score of the fitted dose curve at least 0.9, where 1 is the maximum); details: HepG2 Attagene TRANS-FACTORIAL M19 internal marker reporter
Method in brief: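 HepG2 transiently transfected with GAL4-UAS multiplex reporter constructs, exposed 24 h; reporter RNA quantified by RT-PCR, 6-FAM labeling, HpaI digestion and capillary electrophoresis; internal background marker fitted upward versus DMSO.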

[14] = ATG_GAL4_TRANS: Attagene TRANS-FACTORIAL HepG2 Assay for GAL4 (Internal Marker) (AID 2282976; active = hit-call score of the fitted dose curve at least 0.9, where 1 is the maximum); details: HepG2 Attagene TRANS GAL4 internal marker reporter
Method in brief: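 Liver HepG2 line bearing multiplexed GAL4-UAS reporter constructs; 24 h chemical treatment. Transcripts were quantified as fluorescent fragments on capillary electrophoresis after RT-PCR and HpaI cut, with activity fitted upward from DMSO.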

[15] = ATG_TA_CIS: Attagene CIS-FACTORIAL HepG2 Assay for human TA Basal Promoter (AID 2282964); details: HepG2 Attagene CIS-factorial TA basal promoter reporter; actives raise or lower the signal
Method in brief: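 Fluorescence from labelled RT-PCR reporter fragments, separated by capillary electrophoresis, gives the signal. Cells: HepG2 transiently carrying multiple reporter units, 24 h chemical dosing. Gain or loss relative to DMSO.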

[16] = ATG_VDRE_CIS: Attagene CIS-FACTORIAL HepG2 Assay for human Vitamin D Receptor Element (VDRE) (AID 2282968); details: HepG2 VDRE cis-reporter transcription, actives raise or lower the signal
Method in brief: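 Measures endogenous factor activity through cis-element-driven reporter transcripts in transiently transfected HepG2. Cells are treated 24 h; reporter mRNA is quantified by RT-PCR and capillary electrophoresis; fitting is bidirectional.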

[17] = target: Estrogen-related receptor gamma (Homo sapiens) (UniProt P62508); assay: ATG_ERRg_TRANS: Attagene TRANS-FACTORIAL HepG2 Assay for human Estrogen-Related Receptor gamma (ERRg) (AID 2282977; active = hit-call score of the fitted dose curve at least 0.9, where 1 is the maximum;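 note: hits increase reporter signal over DMSO so potencies reflect activators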); details: HepG2 Attagene TRANS reporter, ERRg transactivation
Method in brief: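 Exogenous NR-Gal4 chimera activity was assessed in HepG2 cells bearing transfected GAL4-UAS reporters. After 24 h dosing, total RNA underwent RT-PCR, fluorescent primer extension and HpaI digestion before capillary electrophoresis, with gain of signal scored against DMSO.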

[18] = target: Steroid hormone receptor ERR1 (Homo sapiens) (UniProt P11474); assay: ATG_ERRa_TRANS: Attagene TRANS-FACTORIAL HepG2 Assay for human Estrogen-Related Receptor alpha (ERRa) (AID 2282971; active = hit-call score of the fitted dose curve at least 0.9, where 1 is the maximum); details: HepG2 Attagene TRANS reporter, ERRa transactivation
Method in brief: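 Signal gain relative to DMSO for an ERRa-Gal4 chimeric receptor, read as reporter mRNA by RT-PCR/capillary electrophoresis. Human HepG2 liver cells, transient multiplex reporter transfection, 24 h chemical exposure.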

[19] = target: Nuclear receptor subfamily 1 group I member 3 (Homo sapiens) (UniProt Q14994); assay: ATG_CAR_TRANS: Attagene TRANS-FACTORIAL HepG2 Assay for human Constitutive Androstane Receptor (CAR) (AID 2282969; active = hit-call score of the fitted dose curve at least 0.9, where 1 is the maximum;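 note: activators raise reporter mRNA above DMSO so AC50 marks induction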); details: HepG2 Attagene TRANS-FACTORIAL CAR reporter
Method in brief: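 Signal is reporter mRNA induction relative to DMSO, measured 24 h after dosing by RT-PCR with fluorescent primer extension and capillary electrophoresis. Human HepG2 liver cells carried transiently transfected chimeric NR-Gal4/GAL4-UAS reporter constructs.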

[20] = target: Estrogen receptor (Homo sapiens) (UniProt P03372); assay: ATG_ERa_TRANS: Attagene TRANS-FACTORIAL HepG2 Assay for human Estrogen Receptor alpha (ERa) (AID 2282970; active = hit-call score of the fitted dose curve at least 0.9, where 1 is the maximum); details: HepG2 Attagene TRANS ERa GAL4 reporter, mRNA
Method in brief: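 Signal derives from fluorescence of labelled reporter PCR fragments separated by capillary electrophoresis. HepG2 cells transiently carrying multiple GAL4-UAS reporter units were treated 24 hours, and induction above DMSO baseline was fitted as activity.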

Measured: AC50

Sequence of Transcription factor Sp1 (Homo sapiens) (P08047 whole entry, looked up): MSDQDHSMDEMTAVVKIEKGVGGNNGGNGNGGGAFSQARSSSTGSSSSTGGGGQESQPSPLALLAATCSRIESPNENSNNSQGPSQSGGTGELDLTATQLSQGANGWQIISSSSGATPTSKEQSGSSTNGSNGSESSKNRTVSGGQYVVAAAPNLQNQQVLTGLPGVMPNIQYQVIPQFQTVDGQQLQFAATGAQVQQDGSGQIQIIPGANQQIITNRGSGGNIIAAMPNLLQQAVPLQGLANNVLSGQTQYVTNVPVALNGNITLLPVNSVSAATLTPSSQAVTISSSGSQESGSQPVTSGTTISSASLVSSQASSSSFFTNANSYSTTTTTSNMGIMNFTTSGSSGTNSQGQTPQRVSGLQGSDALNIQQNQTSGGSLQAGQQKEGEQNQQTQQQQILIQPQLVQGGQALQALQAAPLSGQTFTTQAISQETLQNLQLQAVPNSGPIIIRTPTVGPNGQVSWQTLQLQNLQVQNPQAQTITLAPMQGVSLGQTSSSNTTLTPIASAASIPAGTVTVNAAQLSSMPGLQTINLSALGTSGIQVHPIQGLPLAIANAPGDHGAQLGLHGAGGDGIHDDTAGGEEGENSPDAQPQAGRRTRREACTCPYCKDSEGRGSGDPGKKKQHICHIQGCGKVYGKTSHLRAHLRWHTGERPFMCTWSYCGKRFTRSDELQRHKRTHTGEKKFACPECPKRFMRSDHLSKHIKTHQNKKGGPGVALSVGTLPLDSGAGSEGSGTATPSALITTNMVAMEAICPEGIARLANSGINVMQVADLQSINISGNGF
Sequence of Signal transducer and activator of transcription 3 (Homo sapiens) (P40763 whole entry, looked up): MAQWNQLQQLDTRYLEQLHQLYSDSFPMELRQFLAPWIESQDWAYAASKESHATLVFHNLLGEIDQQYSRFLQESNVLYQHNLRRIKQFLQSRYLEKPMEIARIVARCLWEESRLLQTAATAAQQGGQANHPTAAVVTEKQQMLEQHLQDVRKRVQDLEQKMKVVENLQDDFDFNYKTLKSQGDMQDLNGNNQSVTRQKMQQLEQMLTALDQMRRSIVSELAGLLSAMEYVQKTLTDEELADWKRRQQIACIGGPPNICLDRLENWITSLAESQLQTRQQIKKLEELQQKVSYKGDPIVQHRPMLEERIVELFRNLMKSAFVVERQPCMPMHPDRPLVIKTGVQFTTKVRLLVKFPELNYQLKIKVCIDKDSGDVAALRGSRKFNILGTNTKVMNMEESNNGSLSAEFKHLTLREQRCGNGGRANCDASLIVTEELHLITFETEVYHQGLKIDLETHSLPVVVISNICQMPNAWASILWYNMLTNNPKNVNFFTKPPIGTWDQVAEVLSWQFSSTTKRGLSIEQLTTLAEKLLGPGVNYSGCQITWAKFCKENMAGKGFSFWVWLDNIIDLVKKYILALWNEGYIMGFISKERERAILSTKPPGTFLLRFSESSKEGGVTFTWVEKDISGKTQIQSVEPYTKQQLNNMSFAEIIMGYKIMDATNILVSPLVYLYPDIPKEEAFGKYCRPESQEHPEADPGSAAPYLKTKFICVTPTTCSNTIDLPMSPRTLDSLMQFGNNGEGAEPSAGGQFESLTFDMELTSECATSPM
Sequence of X-box-binding protein 1 (Homo sapiens) (P17861 whole entry, looked up): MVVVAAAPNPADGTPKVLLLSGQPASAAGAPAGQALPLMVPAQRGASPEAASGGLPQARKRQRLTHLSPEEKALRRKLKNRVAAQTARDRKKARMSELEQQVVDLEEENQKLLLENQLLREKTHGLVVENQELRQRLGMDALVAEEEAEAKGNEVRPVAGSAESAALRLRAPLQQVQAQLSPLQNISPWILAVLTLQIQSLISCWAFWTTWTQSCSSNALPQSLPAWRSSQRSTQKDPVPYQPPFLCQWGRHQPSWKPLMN
Sequence of Paired box protein Pax-6 (Homo sapiens) (P26367 whole entry, looked up): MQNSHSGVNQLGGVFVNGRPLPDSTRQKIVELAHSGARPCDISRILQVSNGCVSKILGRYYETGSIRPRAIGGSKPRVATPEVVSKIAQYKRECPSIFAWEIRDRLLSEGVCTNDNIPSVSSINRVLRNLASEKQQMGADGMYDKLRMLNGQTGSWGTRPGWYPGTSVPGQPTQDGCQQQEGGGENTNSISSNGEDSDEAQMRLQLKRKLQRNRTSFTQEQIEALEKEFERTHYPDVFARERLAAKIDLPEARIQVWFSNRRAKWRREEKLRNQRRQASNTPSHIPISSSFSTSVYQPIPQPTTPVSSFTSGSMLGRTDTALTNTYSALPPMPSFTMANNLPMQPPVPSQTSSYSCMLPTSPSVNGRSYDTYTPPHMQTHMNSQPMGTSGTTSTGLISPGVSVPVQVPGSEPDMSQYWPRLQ
Sequence of Nuclear receptor subfamily 1 group I member 3 (Homo sapiens) (Q14994 whole entry, looked up, the tested form may be a part): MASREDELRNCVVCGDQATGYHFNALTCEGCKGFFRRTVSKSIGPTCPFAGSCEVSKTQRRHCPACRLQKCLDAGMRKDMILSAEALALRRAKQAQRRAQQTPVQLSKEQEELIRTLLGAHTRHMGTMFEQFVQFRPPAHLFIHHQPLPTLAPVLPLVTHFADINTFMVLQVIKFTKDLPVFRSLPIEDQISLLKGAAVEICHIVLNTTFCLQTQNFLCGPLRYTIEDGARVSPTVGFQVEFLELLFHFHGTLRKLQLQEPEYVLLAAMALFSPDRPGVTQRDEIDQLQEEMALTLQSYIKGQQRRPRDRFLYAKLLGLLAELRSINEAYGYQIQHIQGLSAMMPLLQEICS
Sequence of Steroid hormone receptor ERR1 (Homo sapiens) (P11474 whole entry, looked up, the tested form may be a part): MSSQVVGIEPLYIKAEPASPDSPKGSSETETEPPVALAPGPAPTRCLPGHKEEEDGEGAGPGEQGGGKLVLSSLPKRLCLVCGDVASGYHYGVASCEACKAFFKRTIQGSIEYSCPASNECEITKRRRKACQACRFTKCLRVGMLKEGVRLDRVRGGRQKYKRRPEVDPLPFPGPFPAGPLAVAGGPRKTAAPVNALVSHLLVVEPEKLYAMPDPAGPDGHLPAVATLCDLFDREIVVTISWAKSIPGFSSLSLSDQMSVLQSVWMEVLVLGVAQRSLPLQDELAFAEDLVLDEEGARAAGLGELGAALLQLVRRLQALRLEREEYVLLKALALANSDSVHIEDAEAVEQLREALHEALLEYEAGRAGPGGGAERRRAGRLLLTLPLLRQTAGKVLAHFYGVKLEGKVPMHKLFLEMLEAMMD
Sequence of Estrogen-related receptor gamma (Homo sapiens) (P62508 whole entry, looked up, the tested form may be a part): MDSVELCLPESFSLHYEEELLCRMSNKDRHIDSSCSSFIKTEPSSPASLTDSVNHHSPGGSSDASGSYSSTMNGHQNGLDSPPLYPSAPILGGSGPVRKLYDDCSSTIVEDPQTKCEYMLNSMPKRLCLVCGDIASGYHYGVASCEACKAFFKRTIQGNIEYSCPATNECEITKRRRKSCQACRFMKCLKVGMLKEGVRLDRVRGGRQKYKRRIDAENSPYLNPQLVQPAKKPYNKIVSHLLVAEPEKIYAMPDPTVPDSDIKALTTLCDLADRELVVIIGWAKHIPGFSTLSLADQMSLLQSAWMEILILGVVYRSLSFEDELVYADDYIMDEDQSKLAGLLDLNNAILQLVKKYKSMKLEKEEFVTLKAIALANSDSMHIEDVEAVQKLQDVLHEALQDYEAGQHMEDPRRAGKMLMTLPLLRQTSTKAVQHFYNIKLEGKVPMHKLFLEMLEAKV
Sequence of Estrogen receptor (Homo sapiens) (P03372 whole entry, looked up, the tested form may be a part): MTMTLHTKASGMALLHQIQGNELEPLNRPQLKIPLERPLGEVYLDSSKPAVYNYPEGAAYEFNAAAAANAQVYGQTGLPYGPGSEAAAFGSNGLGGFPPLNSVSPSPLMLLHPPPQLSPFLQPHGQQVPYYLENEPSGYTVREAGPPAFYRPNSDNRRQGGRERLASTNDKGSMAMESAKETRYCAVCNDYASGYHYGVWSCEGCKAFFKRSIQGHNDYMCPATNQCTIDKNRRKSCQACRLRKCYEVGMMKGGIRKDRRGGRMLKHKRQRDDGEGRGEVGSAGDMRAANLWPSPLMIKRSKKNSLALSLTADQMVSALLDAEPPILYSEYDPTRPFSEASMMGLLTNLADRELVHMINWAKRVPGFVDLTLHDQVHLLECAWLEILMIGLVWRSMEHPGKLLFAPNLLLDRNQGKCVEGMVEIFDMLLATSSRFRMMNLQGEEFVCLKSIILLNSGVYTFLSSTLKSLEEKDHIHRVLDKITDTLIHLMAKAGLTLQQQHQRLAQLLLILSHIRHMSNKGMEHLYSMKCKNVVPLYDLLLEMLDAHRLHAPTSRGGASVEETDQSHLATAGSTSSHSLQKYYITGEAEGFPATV

CCCCCC(C=O)=Cc1ccccc1
active: [2] 24.5 µM | [3] 26.5 µM
not listed: [15] | [16] | [17] | [18] | [19] | [20]
inactive: all other assays above

O=C1OC(=O)c2c(Br)c(Br)c(Br)c(Br)c21
not listed: [6] | [9] | [13] | [17] | [18] | [19] | [20]
inactive: all other assays above

C=C1C[C@]23C[C@@]1(O)CC[C@H]2[C@@]12C=C[C@H](O)[C@@](C)(C(=O)O1)[C@H]2[C@@H]3C(=O)O
not listed: [7] | [13] | [14] | [18] | [19] | [20]
inactive: all other assays above

C=Cc1ccc(C(C)(C)C)cc1
active: [2] 27.4 µM
not listed: [7] | [12] | [16] | [17] | [18] | [19] | [20]
inactive: all other assays above

CCCCCCCC(=O)OCCCCCC
active: [2] 28.2 µM
not listed: [6] | [7] | [14] | [17] | [19] | [20]
inactive: all other assays above

CCCCCC(=O)CC
active: [2] 33.4 µM
not listed: [6] | [7] | [13] | [14] | [17] | [18] | [19] | [20]
inactive: all other assays above

CCCCCCC(O)CCCCCCCCCCC(=O)O (stereo unspecified)
active: [3] 18 µM
not listed: [6] | [9] | [13] | [14] | [20]
inactive: all other assays above

Cc1[nH]c(=O)c(C#N)cc1-c1ccncc1
not listed: [7] | [11] | [13] | [14] | [16] | [17] | [18] | [19]
inactive: all other assays above

Nc1ccc2c(O)cc(S(=O)(=O)O)cc2c1
not listed: [7] | [13] | [14] | [16] | [17] | [18] | [20]
inactive: all other assays above

CC(=O)c1ccccn1
not listed: [13] | [14] | [15] | [17] | [18] | [19] | [20]
inactive: all other assays above

Cc1ncc[nH]1
not listed: [14] | [15] | [17] | [18] | [19] | [20]
inactive: all other assays above

CCCCCCCCc1ccc(S(=O)(=O)O)cc1
active: [1] 19.7 µM | [6] 186 µM
not listed: [7] | [17] | [18] | [19] | [20]
inactive: all other assays above

CS(C)=O
not listed: [6] | [14] | [17] | [18] | [19] | [20]
inactive: all other assays above

From PubChem BioAssay (EPA / NIEHS)
